Data as given in PubChem BioAssay AID2546 (National Center for Advancing Translational Sciences (NCATS), 2010).
Hit rate of the full screen: of about 310,000 compounds, about 11,000 (3.5%) were called active. Entries that show only a call come without a potency. Roughly 8% stayed inconclusive and do not appear here. Calls follow the shape of the dose curve; as a rule, active = well fitted inhibition curve with a large enough effect; inconclusive = small, poorly fitted or top-dose-only effect, or effect the other way; inactive = flat fitted curve, though single readings scatter. Many of the other results were omitted from the sample, so actives are more common in it than they were.

Experiment: VP16 counterscreen qHTS for inhibitors of ROR gamma transcriptional activity;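 also: Gal4-VP16 expression switched on by copper sulfate through the metallothionein promoter; nearly all actives have a fitted effect of over 50% in size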
Conditions: Drosophila S2 Gal4-VP16 UAS-luciferase, luminescence, 20 h; series mostly up to 53.6 µM
Potency is read from the fitted curve at half-maximal effect.

| SMILES | Potency |
| --- | --- |
| Cc1ccc(S(=O)Cc2ccc(C(=O)N3CCN(C4CCCCC4)CC3)o2)cc1 (centres undefined) | inactive |
| COc1cc2c(C(=O)O)c(C)n(C)c2c2ccccc12 | inactive |
| CCOC(=O)c1csc(CCNC(=O)c2oc3c(Cl)cc(C)cc3c2C)n1 | inactive |
| Cc1cnc(NC(=O)c2ccccn2)s1 | 4.47 µM (active) |
| COC(=O)c1ccc(COc2ccc(/C=C/C(=O)c3ccc(OC)c(CSCC(=O)O)c3)cc2OC)cc1 | inactive |
| COc1ccc(Sc2nc(-c3ccccc3)ncc2OC)cc1 | inactive |
| COc1ccc(CCNC(=O)Cc2ccc(C)cc2)cc1OC | inactive |
| CCOc1ccc(C(C(=O)NC2CCCC2)N(C(=O)c2snc(C(N)=O)c2N)C2CCCC2)cc1 (centres undefined) | inactive |
| CN(CCOc1ccc(CC2SC(=O)NC2=O)cc1)c1ccccn1 (centres undefined) | inactive |
| Cc1cccc(NC(=O)Nc2nnc(-c3ccccc3)o2)c1 | inactive |
| CC1CC(C)(C)NC(=S)N1CCC(=O)N1CCN(Cc2ccccc2)CC1 (centres undefined) | inactive |
| Cc1cc(/C=N/NC(=O)CC2(C)OCCO2)c(C)n1-c1ccc(Cl)c(Cl)c1 | 12.6 µM (active) |
| CCOC(=O)c1c(C)[nH]c(C)c1S(=O)(=O)NCCCc1ccco1 | inactive |
| O=S(=O)(Nc1cccc(-n2cnnn2)c1)c1cnc(Cl)c(Cl)c1 | inactive |
| CC(C)NC(=S)NN=C1CCCCCCCCCCC1 | 5.01 µM (active) |
| O=C(N/C(=C/c1ccc(Cl)cc1)C(=O)N1CCCCC1)c1ccco1 | inactive |
| Oc1ccccc1C1=NN(c2ccccc2)C(c2ccccc2)C1 (centres undefined) | inactive |
| COc1ccc(Nc2nc(=O)[nH]nc2C)cc1 | inactive |
| Cc1ccc(S(=O)(=O)NCc2ccc(C(=O)NC3CCC(C)CC3)cc2)cc1 (centres undefined) | inactive |
| CC(=O)c1ccc(N2Cc3ccccc3C2)cc1 | inactive |
| O=C(/C=C/c1ccc(Cl)c([N+](=O)[O-])c1)c1cccnc1 | inactive |
| Cc1ccc(Cn2c(NC(=O)c3ccco3)nc3ccccc32)cc1 | 1.58 µM (active) |
| CC1(C)Cc2c(sc(NC(=O)C(=O)NCC3CCCO3)c2C(=O)O)CO1 (centres undefined) | inactive |
| COc1cc2c(cc1/C=C1/NC(=O)N(c3ccccc3)C1=O)OCO2 | inactive |
| S=c1[nH]nc(COc2ccccc2)n1-c1ccccc1 | 10 µM (active) |
| O=c1c2ccccc2nc(N/N=C/c2ccccc2)n1O | inactive |

| SMILES | Potency |
| --- | --- |
| CCOC(=O)N1CCN(C(=O)COc2ccc(Cl)cc2C)CC1 | inactive |
| CC(C)c1ccc(/C=C2\NC(=O)NC2=O)cc1 | inactive |
| Cn1sc(NC(=O)c2ccccc2)nc1=O | inactive |
| COC(=O)c1cccc(C(=O)N2CCC(CCC(=O)NCc3ccc(F)cc3)CC2)c1 | inactive |
| COc1ccc(CCNC(=O)CCc2cn(C)c3ccccc23)c(OC)c1 | inactive |
| CCCOc1ccc(-c2nc(N)n[nH]2)cc1 | inactive |
| CC(=O)N1c2ccc(S(=O)(=O)NCCC(=O)N(C)C3CCCCC3)cc2CC1C (centres undefined) | inactive |
| COc1ccc(CN(C)C(=O)c2cc(-c3ccc(C)cc3C)nc3ccccc23)c(OC)c1OC | inactive |
| Cc1ccc(-n2c(C)cc(/C=N\NC(=O)CC(=O)NC(C)C)c2C)cc1 | inactive |
| O=C(CN(CC1CCCO1)C(=O)CNS(=O)(=O)c1ccc(Cl)cc1)NCc1ccccc1 (centres undefined) | inactive |
| Cc1nc2ccc(C(=O)N/N=C/c3ccc(O)cc3)cc2[nH]1 | inactive |
| Cc1cc(C(=O)CSc2nc(N)cc(=O)[nH]2)c(C)n1-c1cccc(F)c1 | 17.8 µM (active) |
| Cc1nc2ccc(C(=O)N(C)CC3CCCN(CCc4ccc(Cl)cc4)C3)cc2[nH]1 (centres undefined) | inactive |
| CSCC[C@H](NC(=O)N1CCn2c1nc1ccccc12)C(=O)NC1CCCCC1 | inactive |
| Cc1csc(NC(=O)CSc2nnc(-c3cccnc3)o2)n1 | inactive |
| Cc1cc(C(=O)NC2CCCc3c2cnn3-c2cccc(C)c2C)c(C)o1 (centres undefined) | inactive |
| C[C@H](C(=O)CC(=O)OC(C)(C)C)[C@H](O)c1ccc(C(F)(F)F)cc1 | inactive |
| COc1ccc2[nH]cc(CCN3C(=O)c4ccc(C(=O)O)cc4C3=O)c2c1 | inactive |
| COc1ccc(/C=C2/C(=O)N(c3ccccc3)N=C2C)c(OC)c1 | inactive |
| O=C(O)c1ccccc1-c1ccccc1C(=O)Nc1nccs1 | inactive |
| Cc1ccc(C)c(OCc2cc(C(=O)N3CCN(c4cnccn4)CC3)no2)c1 | inactive |
| S=C(NNC(=S)NC1CC2C=CC1C2)NC1CC2C=CC1C2 (centres undefined) | inactive |
| CSCc1nnc(NC(=O)c2ccc(S(=O)(=O)N3CCCCC3C)cc2)o1 (centres undefined) | 1.41 µM (active) |
| Cc1ccc2nc(-c3ccc(NC(=O)c4cccnc4)cc3)oc2c1 | 1.26 µM (active) |
| COc1ccc(C(=O)/C=C/Nc2ccccn2)cc1 | 3.55 µM (active) |
| COc1ccc(C(=O)NCC(=O)N/N=C/c2ccc([N+](=O)[O-])o2)cc1OC | inactive |

| SMILES | Potency |
| --- | --- |
| Cc1nc(Cl)cc(N/N=C/c2ccccc2)n1 | inactive |
| CC(C)=CCN1CCN(Cc2cc3ccccc3[nH]2)CC1CCO (centres undefined) | inactive |
| COCCCNC(=S)NC(=O)c1ccc([N+](=O)[O-])cc1 | 17.8 µM (active) |
| Cc1cccc(NC(=O)NC(=S)NC(=O)c2ccccc2)c1 | 5.01 µM (active) |
| COc1ccc(-c2nn(-c3ccccc3)cc2C(=O)Nc2nc(CC(C)=O)ns2)cc1 | 12.6 µM (active) |
| Cc1ccc(C(=O)Nc2nnc(C3=COCCO3)o2)cc1C | 0.282 µM (active) |
| O=C(/C=C/c1ccc(Cl)cc1)N1CCN(c2ccccc2[N+](=O)[O-])CC1 | inactive |
| Cc1ccn2c(c1)nc(=O)c1cc(S(=O)(=O)N3CCC(C)CC3)ccc12 | inactive |
| O=C(Cn1ncc2c3ccccc3n(Cc3ccccc3)c2c1=O)NCCCN1CCOCC1 | inactive |
| COC(=O)C1(CCSC)NC(c2ccc(OC)cc2OC)C2C(=O)N(c3cccc(C(C)=O)c3)C(=O)C21 (centres undefined) | inactive |
| CCOC(=O)c1ccc(NC(=O)Cc2cccs2)cc1 | inactive |
| O=C(Nc1nnc(-c2ccccc2)o1)c1cc(-c2cccs2)nc2ccccc12 | 1 µM (active) |
| Cc1ccc(OCC(=O)Nc2ccc3oc(=O)ccc3c2)cc1C | inactive |
| CCOc1ccc(NC(=O)[C@H](C)NC(=O)C2CC(=O)N(c3ccc(OC)cc3)C2)cc1 (some centres undefined) | inactive |
| Cc1[nH]n(C(N)=S)c(=O)c1N=Nc1ccc(Cl)cc1Cl | 2.82 µM (active) |
| CC1CCCCC1NC(=O)c1cn(C)c2ccc(S(=O)(=O)N3CCOCC3)cc2c1=O (centres undefined) | inactive |
| O=C(NCC(=O)N1CCN(c2ncc(C(F)(F)F)cc2Cl)CC1)c1ccc(Br)o1 | inactive |
| COC(=O)Cc1ccc(Oc2ncc(C(F)(F)F)cc2Cl)cc1 | inactive |
| Cc1ccc(CNC(=O)CCN2C(=O)[C@@H]3Cc4ccccc4CN3C2=O)cc1 | inactive |
| c1ccc2c(Nc3ccncc3)nc(-c3ccc4c(c3)OCO4)nc2c1 | 17.8 µM (active) |
| CC1CN(C(=S)Nc2cccc(F)c2)CC(C)O1 (centres undefined) | inactive |
| CCN(CC)c1ccc(/C=N/Nc2nc(C)cc(=O)[nH]2)cc1 | inactive |
| C/C(=N/NC(=O)c1cc(Cl)ccc1O)C12CC3CC(CC(C3)C1)C2 | inactive |
| Cc1ccc(CSCC(N)C(=O)O)cc1 (centres undefined) | inactive |
| Oc1cccc(C2c3[nH]c4ccccc4c3CCN2Cc2cnn(-c3ccccc3)c2)c1 (centres undefined) | inactive |
| CC1CC2=C(CC1/C=N/NC(N)=S)C(C)(C)CCC2 (centres undefined) | 2.82 µM (active) |

| SMILES | Potency |
| --- | --- |
| COc1ccc(C(=O)NC(C)c2nccs2)cc1OC1CCN(C(C)C)CC1 (centres undefined) | inactive |
| CCC(=O)N(CCc1ccccc1)Cc1cc2cc(C)ccc2[nH]c1=O | inactive |
| Cc1ccc(NC(=O)C/C(N)=N/O)cc1Cl | inactive |
| O=C(Nc1cccc(C(F)(F)F)c1)c1cnccn1 | inactive |
| Nc1nnn(CC(=O)N/N=C/c2ccc(O)cc2)n1 | inactive |
| CC(CCc1ccc(O)cc1)NCc1ccc(Cl)cc1Cl (centres undefined) | inactive |
| COCc1ccc(CN2CCC(Oc3ccc(C(=O)NCc4ccccn4)cc3)CC2)o1 | inactive |
| Cn1c(=O)c2c(SCC(=O)NCC3CCCO3)nc(CC(C)(C)C)nc2n(C)c1=O (centres undefined) | inactive |
| S=C(Nc1cccc(Cl)c1)Nc1ccc2cn[nH]c2c1 | inactive |
| CC(C)C(=O)Nc1c2c(nn1-c1ccccc1)CSC2 | inactive |
| O=C(NCCCN1CCOCC1)c1cc(-c2ccccc2F)no1 | inactive |
| C/C(=N\NC(=O)C(N)=O)c1ccc2c(c1)OCCO2 | inactive |
| O=C(NCCc1ccccc1)c1ccc2c(c1)N(Cc1ccccc1)CCS2 | inactive |
| Cc1ccc(-n2[nH]c(C)c(/C=N/N3C(=O)c4cccc5cccc(c45)C3=O)c2=O)cc1 | 12.6 µM (active) |
| CCOC(=O)C1(Cc2ccccc2C)CCCN(C(=O)c2ccc(COC)o2)C1 (centres undefined) | inactive |
| COc1ccc(CCNC(=O)CN2C(=O)CCSc3ccccc32)c(OC)c1 | inactive |
| S=C(NNC(=S)NC1CC2CCC1C2)NC1CC2C=CC1C2 (centres undefined) | inactive |
| CCn1c(=S)[nH]c2sc3c(c2c1=O)CCCCC3 | 1.12 µM (active) |
| O=C(NCCCc1ccccc1)C(=O)c1c[nH]c2ccccc12 | inactive |
| CC1CCCN(CCCNC(=O)CN2C(=O)COc3ccc(S(=O)(=O)N4CCOCC4)cc32)C1 (centres undefined) | inactive |
| O=C(Nc1cccc(NC(=O)c2ccc(Br)cc2)c1)c1ccccc1 | inactive |
| CCN1CCN(c2sc(S(C)(=O)=O)nc2S(=O)(=O)c2ccc(Cl)cc2)CC1 | inactive |
| CCN(CC)S(=O)(=O)c1ccc(-c2cn3ccc(C)cc3n2)cc1 | inactive |
| O=[N+]([O-])c1ccc2c(c1)Nc1nc3ccccc3nc1N2 | inactive |
| O=C(Nc1ccccc1)N1CCN(Cc2ccccc2)CC1 | inactive |
| COC(=O)c1cc(-c2cccs2)nc2ccccc12 | inactive |
